Experimental data from PubChem BioAssay AID651965 (National Center for Advancing Translational Sciences (NCATS), 2013).
Hit rate of the full screen: of about 340,000 compounds, about 6,400 (1.9%) were called active. Another 4% or so got no clear call; they are omitted. The call rests on the fitted dose curve; in most records, active means well fitted falling curve with a large enough effect; inconclusive means small, poorly fitted or top-dose-only effect; inactive means no such curve, though single readings can be large or run the other way. This excerpt belongs to a sample that is enriched for actives.

target: ATP-dependent Clp protease proteolytic subunit (Bacillus subtilis (strain 168)) (UniProt P80244); assay: qHTS Assay for Activators of ClpP; further: the source files actives as falling curves though it sought activators and does not explain the sign; nearly all actives have a fitted effect of over 65% in size; settings: purified B. subtilis ClpP, FRET peptide cleavage, 20 min; series mostly up to 57.5 µM
From the text: The Clp protease proteolytic subunit (ClpP) is the core unit of the Clp complex belonging to the peptidase family S14 that hydrolyzes protein into small peptides in the presence of ATP and magnesium. It is ubiquitously expressed and is the major protease in bacteria. […] Unlike common antibiotics that simply interfere with the essential enzyme activity, ADEP binding activates the ClpP core in the absence of the regulatory Clp-ATPases leading to uncontrolled proteolysis and eventually cell death. Activators binding to the docking site on ClpP can also block formation of the ClpXP and ClpA/C-P holoenzyme complexes interfering with the normal biological functions of ClpP and thus have the potential to become new anti-microbials.
To identify activators of ClpP, a FRET based quenching reversal assay was developed using a purified B. subtilis ClpP and a decapeptide substrate (FRET-FV). The FRET-FV is tagged with a fluorescent molecule amino benzoic acid (donor) at the N-terminus and a nitrotyrosine quencher (acceptor) at the C-terminus. FRET-FV cleaves upon activation of ClpP with ADEP treatement and reverses the quenching effect of the nitrotyrosine causing an increase in fluorescence emission signal at 430nm. This assay was used to screen the Molecular Libraries Small Molecule Repository (MLSMR).
NIH Molecular Libraries Probe Production Centers Network [MLPCN]
NIH Chemical Genomics Center [NCGC]
Assay Submitter (PI): Michael Maurizi, National Cancer Institute
Two and a half microL/well of purified enzyme solution (final concentrations 10 microg/mL B. subtilis ClpP in 100 mM Tris/HCl pH8, 100 mM KCl, 0.05% low protease BSA, 2.5% glycerol, 0.01% Tween-20 buffer) was dispensed into 1536-well assay plates (Greiner, black solid, medium-binding plates) with Aurora Discovery BioRAPTR Flying Reagent Dispenser (FRD, Beckton-Dickenson). Compound solution (23 nL) was transferred to the assay plate using Kalypsys pin tool equipped with a 1536-pin tool. […] FRET signals at time 0 and after 20 min room temperature incubation were obtained using the PerkinElmer Envision plate reader with 320nm excitation and 430nm emission filters. Delta FRET value (Time 20 - Time 0) was calculated and normalized to the delta FRET value of positive control ADEP (5.8 microM final concentration) and negative control DMSO and no enzyme wells.

ATP-dependent Clp protease proteolytic subunit (Bacillus subtilis (strain 168)), sequence (P80244 whole entry, looked up): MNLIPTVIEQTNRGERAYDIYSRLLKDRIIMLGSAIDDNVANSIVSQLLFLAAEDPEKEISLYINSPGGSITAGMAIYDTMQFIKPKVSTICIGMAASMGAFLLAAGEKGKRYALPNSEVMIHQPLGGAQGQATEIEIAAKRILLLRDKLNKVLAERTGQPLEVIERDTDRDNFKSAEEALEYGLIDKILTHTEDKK

Potency, inactive:
COc1ccc(N2CCN(C(=O)CSc3nnc4ncccn34)CC2)cc1
COc1ccc(C(NC(=O)C2CCN(CCCc3ccccc3)CC2)c2cccs2)cc1 (stereo not drawn)
Cc1ccc2[nH]c(=O)c(COC(=O)c3ccccn3)cc2c1
CCOc1ccc(-c2cc3nc(C4CCN(C(=O)OC(C)(C)C)CC4)c(C(=O)Nc4cccc(CC)c4)cn3n2)cc1
COc1cccc(S(=O)(=O)NCc2ccc(C(=O)NCc3ccccn3)cc2)c1
CCc1nc2c(OCCOc3ccccc3)cccn2c1N(C)C(=O)c1ccccc1F
CCc1nnc(NC(=O)CCN(c2ccc(C)cc2)S(=O)(=O)c2ccccc2)s1
O=S(=O)(c1cccc(C(F)(F)F)c1)N1c2ccccc2-n2cccc2C1c1cccnc1 (stereo not drawn)
COc1cc2nc(N3CCCN(C)CC3)nc(NC(C)C)c2cc1OC
Cc1ccc(C2=C/C(=C\c3cccnc3)C(=O)O2)cc1
COC(=O)C[C@@H]1C=C[C@@H](NC(=O)c2cccnc2)[C@@H](CO)O1
CCOc1ccc(CCN2C(=S)N([C@@H](CC(C)C)CN3CCC[C@@H]3CN3C(=S)NC[C@@H]3Cc3ccc(O)cc3)C[C@@H]2CC(C)C)cc1
COc1ccc(C2Nc3ccccc3C(=O)N2c2ccc(F)cc2)cc1Cn1nnc2ccccc21 (stereo not drawn)
CCOC(=O)c1cc(=O)c2ccc(OCc3ccccc3)cc2o1
O=C(OCC(=O)N1CCN(C(=O)c2ccco2)CC1)c1ccc(Cl)c(Cl)c1
COc1cccc(CNC(=O)c2ccc3c(c2)sc2nc(-c4cccc(OC)c4)cn23)c1
CC1(C(=O)Nc2ccc3c(c2)OCCO3)CN(S(C)(=O)=O)CC(=O)N1Cc1cccc(F)c1 (stereo not drawn)
COc1cccc(OC)c1C(=O)Nc1ccc2c(c1)n(C)c(=O)n2C
CCCS(=O)(=O)NC(=O)C1(C)CCCN(C(=O)c2ccnc(Cl)c2)C1 (stereo not drawn)
CCOC(=O)c1c(-c2ccccc2)oc2ccc(OCC(N)=O)cc12
COc1cc2c(=O)n(C)c3ccccc3c2cc1OC
COc1ccc(-c2cn3ccc(C)cc3n2)cc1
Cc1cc(NC(C)C)n2c(nc3ccccc32)c1C#N
CCOC(=O)C1(C)CCCN(C(=O)c2ccc(F)c(Cl)c2)C1 (stereo not drawn)
COc1ccc(C(C)C)cc1-c1ccc2nncn2c1
CCCCOCCCNC(=O)C[C@@H]1C[C@@]2(C(=O)OCC)CCCC=C2N(CCC2=CCCCC2)C1=O
Cc1ccccc1OCc1ccc(-c2nc(C#N)c(N3CCCCC3)o2)o1
CCOC(=O)[C@]12CCC=C1N(Cc1ccco1)C(=O)[C@H](CC(=O)N1CCSCC1)C2
CC(C)(O)C1=C[N+](=O)CC=C1
COc1ccc(-c2csc(C(O)c3cccc(Cl)c3)n2)cn1 (stereo not drawn)
CC=CCn1c(SCCCc2ccccc2)nc2c1c(=O)[nH]c(=O)n2C
Cc1csc[n+]1CCC1CCCCC1
Cc1cc(C)cc(C(=O)NCCN2CCOCC2)c1
CC(=O)Nc1ccc(NC(=O)COc2ccc(-c3ccccc3)cc2)cc1
CC(Oc1ccccc1[N+](=O)[O-])C(=O)N/N=C/c1ccoc1 (stereo not drawn)
CCC1(CC)Cc2ccccc2-c2nc3ccccc3c(=O)n21
CN(C)c1cccc2ccccc12
O=C(Nc1ccc2nc(SCC(=O)N3CCc4ccccc43)sc2c1)c1ccccc1F
COc1ccccc1CNc1nc(Nc2ccccc2Cl)c2sccc2n1
O=C(NCCCN1CCOCC1)c1cn(-c2ccccc2)nc1-c1ccc(F)cc1
CCOC(=O)C1=C(CCc2ccccc2)NC(=O)NC1c1ccc2ccccc2c1 (stereo not drawn)
CCC1(CC)Cc2ccccc2-c2nc(CCl)[nH]c(=O)c21
Cc1ccccc1CN1CCN(CC(=O)NCc2ccccn2)C1=O
Cn1c(=O)n(Cc2ccco2)c(=N)c2c3c(sc21)CCCC3
CCCCc1c(-c2ccc(Br)cc2)ncn1CCc1ccccc1OC
COc1ccc(COC[C@H](CC(C)C)N2CCN(C(=O)c3cccc(C(F)(F)F)c3)CCC2=O)cc1
OCC(O)C(O)C(O)C(O)C=Nc1ccc(/C=C/c2ccnc3ccccc23)cc1 (stereo not drawn)
O=C(C=CC(=O)Nc1ccc(F)cc1F)Nc1ccc(F)cc1F
CC1(C)Cc2ccccc2-c2c[nH]c(=O)n21
COCCNC(=O)CSc1nc(N)c(NC(=O)c2ccco2)c(=O)[nH]1
CCCNC(=O)C1(C)CCCN(Cc2cccc(C(F)(F)F)c2)C1 (stereo not drawn)
CN(C(=N)N)c1ccc(/C=C2\C=Cc3ccccc32)cc1
CC1CCCN(C(=O)c2cc(-c3ccco3)nc3ccccc23)C1 (stereo not drawn)
CC(=O)Nc1cc(C(=O)NCc2ccc(F)cc2)ccc1Sc1ccc(F)cc1
COc1cc2[nH]c(C)c(CCN3CCN(c4ccccc4)CC3)c2cc1OC
Cc1ccccc1S(=O)(=O)NC(=O)C1(C)CCN1C(=O)Cc1ccc(Cl)cc1Cl (stereo not drawn)
COc1ccc(/C=N/NC(=O)CNC(=O)c2ccc(S(=O)(=O)N3CCCC3)cc2)c(OC)c1
CCCCC(CCCC)c1ccc(C=Nc2ccc(/C=C/c3ccnc4ccccc34)cc2)cc1
CC1(C(=O)NCc2ccc3c(c2)OCO3)CCN1CCc1ccccc1 (stereo not drawn)
Cc1cc2oc(=O)cc(CN(C)Cc3ccccc3)c2cc1Cl
O=C(Cn1c(=O)n(-c2ccc(F)cc2)c(=O)c2sc3ccccc3c21)NC1CCCC1
O=C(Nc1cc(Br)ccc1F)c1nc[nH]c1C(=O)NCc1ccccc1
Cc1ccc(-c2nc3c(C)cc(Br)cn3c2Cc2ccccc2)cc1
COc1cc([N+](=O)[O-])ccc1NC(=O)CN1CCCC1
O=C(NCc1ccc(F)cc1)c1cc(C2CCCCN2C(=O)c2cccs2)on1 (stereo not drawn)
CCOC(=O)c1ccc(-n2c(CCC(=O)O)ccc2-c2ccccc2)cc1
CCOC(=O)[C@]12CCCC=C1N(Cc1ccc3c(c1)OCO3)C(=O)[C@H](CC(=O)N1CCN(C(=O)c3ccco3)CC1)C2
CCCC(=O)Nc1ccc2oc(-c3ccc(O)c(Br)c3)nc2c1
CCc1cc(=O)oc2cc(C)cc(OCC(=O)N3CCC[C@@H]3C(=O)O)c12
O=C(NNc1ncnc2c1cnn2-c1ccccc1)c1ccco1
CCCC(=O)Nc1cc2nn(-c3ccccc3)nc2cc1C
CCCNC(=O)C1(C)CCN(C(=O)c2ccccc2OC(F)(F)F)C1 (stereo not drawn)
Cc1ccc(CSc2nc3cccnc3n2Cc2ccc(C(=O)NC3CC3)cc2)cc1
CCOc1ccccc1NC(=O)Cn1nnc(C(=O)NCc2cccs2)c1N
O=C(CSc1nnc(-c2ccoc2)o1)N1CCOCC1
CCCNC(=O)c1ccc(N2CCC3(CC2)CC(c2cccc(Br)c2)=NO3)c(NC(=O)c2ccco2)c1
CC1(c2ccccc2)CC(C)(C)N(C(=O)c2cc([N+](=O)[O-])cc([N+](=O)[O-])c2)c2ccccc21 (stereo not drawn)
CCC(C)n1[nH]c(=O)c2c(C)cc(C)nc21 (stereo not drawn)
O=C(O)c1cc(S(=O)(=O)N(Cc2ccccc2)c2cccc(C(F)(F)F)c2)ccc1Cl
CN(CCC#N)c1ccc(C=O)cc1
COc1ccc(CC(N)c2csc(NC(=O)Cc3ccccc3)n2)cc1 (stereo not drawn)

Potency, active:
Cc1nc2ccn(Cc3cccnc3)c(=O)c2cc1C(=O)N1CCN(c2ccccc2F)CC1 25.1 µM
Cc1nc(NCc2ccccc2)c(C(N)=O)c2c1COC(C)(C)C2 22.4 µM
COc1cc(N)c(Cl)cc1C(=O)OCC(=O)c1ccc2c(c1)NC(=O)CO2 14.1 µM
O=C(c1cc(-c2ccco2)nc2ccccc12)N(Cc1nnc(-c2ccc(Cl)cc2)o1)C1CC1 28.2 µM
CCCN(CCC)CCNC(=O)c1ccc2c(c1)NC(=O)C(CS(=O)(=O)Cc1cccc(Br)c1)N2 (stereo not drawn) 2.82 µM
COc1cc(OC)cc(-c2cc3nc(C4CCN(C(=O)OC(C)(C)C)CC4)cc(=O)n3[nH]2)c1 25.1 µM
Cc1ccc(C(=O)NC(=S)NCCN2CCOCC2)cc1 28.2 µM
CCc1ccc(-c2cc(C(=O)NCc3ccco3)c3ccccc3n2)s1 28.2 µM
CCOC(=O)c1c(NC(=O)c2ccc(Br)o2)sc2c1CCCC2 31.6 µM
Cc1ccc(-n2nc(CO)c(C(=O)NCCc3ccccc3)n2)cc1 10 µM
CC(C)n1c(-c2cccs2)nc2ccccc21 3.98 µM
CN1CN(C)c2ccc([N+](=O)[O-])c3cccc1c23 15.8 µM
c1ccc(-c2[nH]ncc2-c2nc3ccccc3[nH]2)cc1 25.1 µM
CCOc1ccc(-c2nnc(-c3ccco3)o2)cc1 8.91 µM
Cc1cccc(C(=O)Nc2ccc(-c3nc4ncccc4o3)cc2C)c1 35.5 µM
CCOC(=O)CSc1nnc(CNC(=O)c2cccs2)n1-c1ccccc1 10 µM
CCOC(=O)N1CCC(NC(=O)C(C)n2c3ccccc3c3cnn(C)c(=O)c32)CC1 (stereo not drawn) 28.2 µM
Cc1ccc(-c2cn3c(n2)sc2cc(C(=O)NCCCc4ccccc4)ccc23)cc1 15.8 µM
CC(C)OCCCNc1ncnc2c1[nH]c1ccc(F)cc12 15.8 µM
CSc1ccc(-c2c(C#N)c(N)nc3c2c(C)nn3-c2ccccc2)cc1 22.4 µM
COc1ccc(-c2[nH]nc(-c3ccccc3)c2-c2nc3ccccc3[nH]2)cc1 25.1 µM
O=C(Nc1ccn(Cc2ccccc2)n1)c1n[nH]c([N+](=O)[O-])c1Cl 22.4 µM
